Measured values reported in the supplement of paper PMC10849652.
Of roughly 7,900 targets only a part is listed; those with a hit were picked by preference. About 0.6% of all pairs of compound and target were hits.

Experiments:
Assay in all cases: log2 fold change, soluble protein after heating vs DMSO (PISA); higher = thermal stabilisation; K562 cells, 10 uM, 30 min; active = over 0.2 and 3.5 SD of the protein, either way, in both replicates (recomputed)
[1] = compound: C1=CC=C(C=C1)[C@H](COC2=CC3=C(C=C2)NC(=O)N3)NC(=O)C4=CC=CN(C4=O)CC5=CC(=C(C=C5)F)F
Method in brief: (§1)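 Values are thermal stability changes relative to control samples and are taken from duplicates. They are stated as log2 fold changes. Before quantification by TMTpro 16plex LC-MS/MS with equalised channel sums, K562 cells at 2×10^6 cells/mL were treated with 10 μM compound for 30 min, heated in aliquots for 3 min across 48°C-58°C, pooled, extracted in PBS with 0.5% NP-40 at 4°C, and centrifuged at 21,000xg for 90 min to give the soluble supernatant.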

[2] = compound: CC1=C(SC2=C1C(=N[C@H](C3=NN=C(N32)C)CC(=O)N)C4=CC=C(C=C4)Cl)C
Method in brief: as §1

[3] = compound: CC1=C2C(=CC=C1)N=C(N(C2=O)C3=CC=CC=C3C)CN4C=NC5=C(N=CN=C54)N
Method in brief: as §1

[4] = compound: Cc1sc2c(c1C)C(c1ccc(Cl)cc1)=N[C@@H](CC(=O)OC(C)(C)C)c1nnc(C)n1-2
Method in brief: as §1

[5] = compound: c1ccc([C@@H]2C[C@H]2NC2CCNCC2)cc1
Method in brief: as §1

Chain of UniProt Q8TE73 (Q8TE73 whole entry, looked up): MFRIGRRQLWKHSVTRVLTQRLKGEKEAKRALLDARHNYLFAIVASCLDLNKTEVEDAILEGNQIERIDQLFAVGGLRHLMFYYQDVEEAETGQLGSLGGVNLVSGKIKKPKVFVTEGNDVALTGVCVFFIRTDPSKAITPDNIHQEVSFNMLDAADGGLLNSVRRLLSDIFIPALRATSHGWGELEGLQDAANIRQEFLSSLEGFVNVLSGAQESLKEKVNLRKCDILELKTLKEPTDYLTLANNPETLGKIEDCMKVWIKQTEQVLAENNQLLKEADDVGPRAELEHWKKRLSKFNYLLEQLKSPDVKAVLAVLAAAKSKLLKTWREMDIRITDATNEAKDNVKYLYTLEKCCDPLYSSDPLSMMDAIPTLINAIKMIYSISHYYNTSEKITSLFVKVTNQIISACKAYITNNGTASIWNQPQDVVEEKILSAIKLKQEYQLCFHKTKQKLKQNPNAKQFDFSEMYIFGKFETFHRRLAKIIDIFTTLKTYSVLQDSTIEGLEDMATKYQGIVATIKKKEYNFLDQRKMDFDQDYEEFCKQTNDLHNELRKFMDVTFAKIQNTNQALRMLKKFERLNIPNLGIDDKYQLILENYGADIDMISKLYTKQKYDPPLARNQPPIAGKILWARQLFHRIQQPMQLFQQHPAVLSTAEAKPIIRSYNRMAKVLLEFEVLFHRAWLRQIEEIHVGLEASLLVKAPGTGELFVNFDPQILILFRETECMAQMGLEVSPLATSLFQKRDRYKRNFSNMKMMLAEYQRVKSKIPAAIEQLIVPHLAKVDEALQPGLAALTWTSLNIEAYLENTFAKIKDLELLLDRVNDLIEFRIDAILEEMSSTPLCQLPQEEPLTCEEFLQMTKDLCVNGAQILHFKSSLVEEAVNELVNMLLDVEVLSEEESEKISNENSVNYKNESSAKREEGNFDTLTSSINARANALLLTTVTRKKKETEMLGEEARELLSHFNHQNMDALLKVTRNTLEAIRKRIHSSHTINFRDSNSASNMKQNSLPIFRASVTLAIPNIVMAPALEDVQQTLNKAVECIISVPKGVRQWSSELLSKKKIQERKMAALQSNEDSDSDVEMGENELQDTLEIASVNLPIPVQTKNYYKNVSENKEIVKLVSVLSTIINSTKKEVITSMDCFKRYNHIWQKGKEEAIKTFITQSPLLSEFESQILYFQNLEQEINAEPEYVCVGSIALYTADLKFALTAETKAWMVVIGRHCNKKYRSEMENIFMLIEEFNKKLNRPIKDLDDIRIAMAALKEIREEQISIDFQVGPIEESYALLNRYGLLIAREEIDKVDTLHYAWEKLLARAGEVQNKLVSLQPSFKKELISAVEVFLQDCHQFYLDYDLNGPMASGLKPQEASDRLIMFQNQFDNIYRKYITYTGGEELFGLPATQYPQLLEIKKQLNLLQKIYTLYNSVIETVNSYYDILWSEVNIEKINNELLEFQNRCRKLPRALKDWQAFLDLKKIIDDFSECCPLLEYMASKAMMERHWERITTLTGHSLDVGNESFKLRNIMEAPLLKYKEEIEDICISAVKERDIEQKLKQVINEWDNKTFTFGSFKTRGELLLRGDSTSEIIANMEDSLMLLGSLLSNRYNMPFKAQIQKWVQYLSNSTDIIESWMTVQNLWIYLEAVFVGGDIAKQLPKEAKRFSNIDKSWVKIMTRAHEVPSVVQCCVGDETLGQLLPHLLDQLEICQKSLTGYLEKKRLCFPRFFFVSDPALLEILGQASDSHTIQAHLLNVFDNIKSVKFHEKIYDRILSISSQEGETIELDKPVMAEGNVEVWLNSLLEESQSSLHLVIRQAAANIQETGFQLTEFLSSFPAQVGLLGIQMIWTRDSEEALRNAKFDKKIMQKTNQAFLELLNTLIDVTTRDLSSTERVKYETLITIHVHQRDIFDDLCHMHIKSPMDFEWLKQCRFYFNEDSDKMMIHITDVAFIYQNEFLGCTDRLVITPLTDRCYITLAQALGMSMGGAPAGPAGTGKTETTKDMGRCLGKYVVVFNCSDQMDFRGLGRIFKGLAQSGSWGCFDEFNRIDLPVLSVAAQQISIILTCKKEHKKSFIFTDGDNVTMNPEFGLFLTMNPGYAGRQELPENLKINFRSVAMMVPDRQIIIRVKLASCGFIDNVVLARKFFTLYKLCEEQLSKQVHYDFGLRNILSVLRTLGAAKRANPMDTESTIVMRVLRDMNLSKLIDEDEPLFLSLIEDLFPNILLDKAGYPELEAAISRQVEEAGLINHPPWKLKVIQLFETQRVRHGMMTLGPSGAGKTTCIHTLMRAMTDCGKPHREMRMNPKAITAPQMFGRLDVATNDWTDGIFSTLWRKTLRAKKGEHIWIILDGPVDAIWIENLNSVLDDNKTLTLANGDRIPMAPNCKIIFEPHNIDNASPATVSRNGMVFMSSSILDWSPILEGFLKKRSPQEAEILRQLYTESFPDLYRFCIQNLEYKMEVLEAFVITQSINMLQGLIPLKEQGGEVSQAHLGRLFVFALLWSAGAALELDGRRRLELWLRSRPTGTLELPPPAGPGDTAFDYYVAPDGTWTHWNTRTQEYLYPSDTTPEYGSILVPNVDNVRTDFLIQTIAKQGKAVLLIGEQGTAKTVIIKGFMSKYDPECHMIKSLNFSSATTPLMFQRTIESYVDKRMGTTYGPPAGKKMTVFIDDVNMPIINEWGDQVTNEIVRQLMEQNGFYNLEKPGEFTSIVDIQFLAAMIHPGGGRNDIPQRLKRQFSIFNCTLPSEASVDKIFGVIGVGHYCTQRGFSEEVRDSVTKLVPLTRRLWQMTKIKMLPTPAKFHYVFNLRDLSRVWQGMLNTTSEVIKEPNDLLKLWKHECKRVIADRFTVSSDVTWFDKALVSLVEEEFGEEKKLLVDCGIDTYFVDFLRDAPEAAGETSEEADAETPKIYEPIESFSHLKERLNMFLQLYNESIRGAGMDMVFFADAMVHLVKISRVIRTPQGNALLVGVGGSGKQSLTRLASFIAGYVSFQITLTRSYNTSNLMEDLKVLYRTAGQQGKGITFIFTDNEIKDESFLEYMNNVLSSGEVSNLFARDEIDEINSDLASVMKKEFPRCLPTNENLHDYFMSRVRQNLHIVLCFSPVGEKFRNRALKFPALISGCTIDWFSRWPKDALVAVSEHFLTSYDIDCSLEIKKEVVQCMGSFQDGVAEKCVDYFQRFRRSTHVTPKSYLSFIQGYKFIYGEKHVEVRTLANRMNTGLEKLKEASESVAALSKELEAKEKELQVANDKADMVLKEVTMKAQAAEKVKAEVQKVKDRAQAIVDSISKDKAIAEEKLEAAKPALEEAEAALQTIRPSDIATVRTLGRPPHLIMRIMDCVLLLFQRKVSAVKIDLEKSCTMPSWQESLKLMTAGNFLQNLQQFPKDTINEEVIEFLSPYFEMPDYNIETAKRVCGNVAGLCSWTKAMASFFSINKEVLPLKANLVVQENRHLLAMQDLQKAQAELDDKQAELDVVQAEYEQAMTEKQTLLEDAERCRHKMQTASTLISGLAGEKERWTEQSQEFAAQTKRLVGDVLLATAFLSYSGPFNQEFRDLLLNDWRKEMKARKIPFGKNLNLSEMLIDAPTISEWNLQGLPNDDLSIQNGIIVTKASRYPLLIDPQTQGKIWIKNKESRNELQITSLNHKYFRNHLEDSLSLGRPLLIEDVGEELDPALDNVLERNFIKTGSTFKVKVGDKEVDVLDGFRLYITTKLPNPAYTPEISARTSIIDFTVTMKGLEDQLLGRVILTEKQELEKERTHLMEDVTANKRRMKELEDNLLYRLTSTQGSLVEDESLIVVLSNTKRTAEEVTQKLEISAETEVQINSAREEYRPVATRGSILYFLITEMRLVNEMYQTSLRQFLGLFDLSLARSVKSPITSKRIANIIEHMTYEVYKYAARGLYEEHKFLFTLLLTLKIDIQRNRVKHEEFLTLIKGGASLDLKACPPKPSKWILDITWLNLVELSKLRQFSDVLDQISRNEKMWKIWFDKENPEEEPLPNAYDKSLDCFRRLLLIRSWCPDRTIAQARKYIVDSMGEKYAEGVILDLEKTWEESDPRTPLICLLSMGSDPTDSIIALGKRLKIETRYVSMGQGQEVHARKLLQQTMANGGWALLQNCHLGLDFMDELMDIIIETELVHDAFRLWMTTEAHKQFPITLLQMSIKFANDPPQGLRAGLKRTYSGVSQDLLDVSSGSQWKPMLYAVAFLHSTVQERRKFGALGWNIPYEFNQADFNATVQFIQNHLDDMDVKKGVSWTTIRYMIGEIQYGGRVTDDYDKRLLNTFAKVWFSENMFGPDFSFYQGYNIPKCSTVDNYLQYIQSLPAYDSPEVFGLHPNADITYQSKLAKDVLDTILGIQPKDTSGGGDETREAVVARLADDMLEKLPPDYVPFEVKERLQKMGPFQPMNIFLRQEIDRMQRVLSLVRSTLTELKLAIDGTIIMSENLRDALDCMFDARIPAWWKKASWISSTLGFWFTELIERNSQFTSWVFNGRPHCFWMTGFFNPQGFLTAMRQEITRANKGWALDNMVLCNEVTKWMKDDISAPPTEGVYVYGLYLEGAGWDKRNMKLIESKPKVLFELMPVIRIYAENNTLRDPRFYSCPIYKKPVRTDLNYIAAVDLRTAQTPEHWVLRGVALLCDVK
Chain of UniProt Q96EV8 (Q96EV8 whole entry, looked up): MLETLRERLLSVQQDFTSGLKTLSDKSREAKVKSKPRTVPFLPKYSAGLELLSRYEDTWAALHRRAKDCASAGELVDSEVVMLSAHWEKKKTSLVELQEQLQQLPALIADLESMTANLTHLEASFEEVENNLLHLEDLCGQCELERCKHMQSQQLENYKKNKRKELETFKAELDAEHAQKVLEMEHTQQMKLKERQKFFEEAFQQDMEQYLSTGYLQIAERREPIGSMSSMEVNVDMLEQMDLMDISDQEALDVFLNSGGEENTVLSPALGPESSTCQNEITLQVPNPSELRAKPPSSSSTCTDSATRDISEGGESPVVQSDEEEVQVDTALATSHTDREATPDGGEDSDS
Chain of UniProt P00374 (P00374 whole entry, looked up): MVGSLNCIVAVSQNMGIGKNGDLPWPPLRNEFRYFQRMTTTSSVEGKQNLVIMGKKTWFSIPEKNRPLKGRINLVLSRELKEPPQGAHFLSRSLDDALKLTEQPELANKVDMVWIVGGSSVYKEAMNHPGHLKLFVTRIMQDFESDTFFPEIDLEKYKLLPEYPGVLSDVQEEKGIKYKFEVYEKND

| Target | log2 fold change [1] | log2 fold change [2] | log2 fold change [3] | log2 fold change [4] | log2 fold change [5] |
| --- | --- | --- | --- | --- | --- |
| DDX39A (UniProt O00148) | -0.174 (inactive) | 0.063 (inactive) | 0.025 (inactive) | 0.015 (inactive) | -0.01 (inactive) |
| DNAH11 (UniProt Q96DT5) | 0.047 (inactive) | -0.387 (inactive) | 0.089 (inactive) | -0.021 (inactive) | 0.092 (inactive) |
| FAM83D (UniProt Q9H4H8) | -0.068 (inactive) | 0.027 (inactive) | 0 (inactive) | 0.045 (inactive) | 0.06 (inactive) |
| DDB1 (UniProt Q16531) | 0.023 (inactive) | -0.003 (inactive) | 0.01 (inactive) | 0 (inactive) | 0.016 (inactive) |
| EEF1AKNMT (UniProt Q8N6R0) | -0.146 (inactive) | 0.049 (inactive) | 0.121 (inactive) | 0.028 (inactive) | -0.063 (inactive) |
| EXTL2 (UniProt Q9UBQ6) | 0.028 (inactive) | 0.106 (inactive) | 0.003 (inactive) | 0.316 (active) | -0.211 (inactive) |
| DCAF13 (UniProt Q9NV06) | 0.105 (inactive) | -0.221 (inactive) | -0.152 (inactive) | 0.128 (inactive) | 0 (inactive) |
| DLD (UniProt P09622) | 0.016 (inactive) | 0.006 (inactive) | -0.005 (inactive) | -0.016 (inactive) | 0.044 (inactive) |
| E2F4 (UniProt Q16254) | 0.006 (inactive) | 0.039 (inactive) | 0.098 (inactive) | 0.022 (inactive) | -0.001 (inactive) |
| DHRS1 (UniProt Q96LJ7) | 0.241 (inactive) | 0.015 (inactive) | 0.216 (inactive) | 0.321 (inactive) | 0.013 (inactive) |
| DCAF6 isoform 3 (UniProt Q58WW2) | 0.04 (inactive) | -0.017 (inactive) | 0.003 (inactive) | 0.032 (inactive) | 0.027 (inactive) |
| DTNBP1 (UniProt Q96EV8) | -0.033 (inactive) | 0.031 (inactive) | 0.02 (inactive) | 0.001 (inactive) | 0.013 (inactive) |
| DOHH (UniProt Q9BU89) | 0.218 (inactive) | 0.072 (inactive) | -0.062 (inactive) | 0.031 (inactive) | -0.088 (inactive) |
| DNAH5 (UniProt Q8TE73) | 0.074 (inactive) | 0.023 (inactive) | 0.08 (inactive) | 0.139 (inactive) | 0.062 (inactive) |
| EFCAB14 (UniProt O75071) | 0.045 (inactive) | -0.293 (active) | 0.016 (inactive) | 0.018 (inactive) | 0.321 (inactive) |
| DHFR (UniProt P00374) | -0.077 (inactive) | -0.014 (inactive) | 0.083 (inactive) | 0.058 (inactive) | 0.396 (inactive) |
| DOLPP1 (UniProt Q86YN1) | -0.028 (inactive) | 0.02 (inactive) | -0.107 (inactive) | 0.062 (inactive) | 0.153 (inactive) |
| CYFIP1 (UniProt Q7L576) | 0.009 (inactive) | 0.005 (inactive) | -0.009 (inactive) | -0.005 (inactive) | -0.029 (inactive) |
| EXOC8 (UniProt Q8IYI6) | -0.004 (inactive) | 0.029 (inactive) | 0.03 (inactive) | 0.006 (inactive) | -0.051 (inactive) |
| EPHX2 (UniProt P34913) | -0.015 (inactive) | 0.091 (inactive) | 0.052 (inactive) | 0.143 (inactive) | -0.002 (inactive) |
| DBN1 isoform 3 (UniProt Q16643) | 0.049 (inactive) | 0.019 (inactive) | -0.027 (inactive) | 0.044 (inactive) | 0.004 (inactive) |
| CUEDC2 (UniProt Q9H467) | 0.036 (inactive) | 0.047 (inactive) | 0.038 (inactive) | 0.01 (inactive) | -0.022 (inactive) |
| EXOC7 (UniProt Q9UPT5) | -0.063 (inactive) | -0.001 (inactive) | 0.035 (inactive) | 0.07 (inactive) | -0.014 (inactive) |
| F5 (UniProt P12259) | -0.025 (inactive) | -0.091 (inactive) | 0.003 (inactive) | 0.077 (inactive) | 0.014 (inactive) |
| DTWD2 (UniProt Q8NBA8) | -0.011 (inactive) | 0.125 (inactive) | 0.064 (inactive) | 0.043 (inactive) | -0.036 (inactive) |
